Data taken from article PMC3795721, “Screening for Protein-DNA Interactions by Automatable DNA-Protein Interaction ELISA”.

What follows are sequences tested against AT4G31550 (Arabidopsis thaliana, UniProt Q9SV15 228-325) (assay: DPI-ELISA; DPI-ELISA, streptavidin 384-well plate, 1-2 pmol biotinylated dsDNA per well, crude native E. coli extract, anti-His detection; buffer as in Brand et al. [46],; high values mean tight binding). Conditions: tags: C-terminal His (pET-DEST42); label: 5' biotin on forward strand; dsDNA, one strand shown.
AT4G31550, sequence (Q9SV15 228-325): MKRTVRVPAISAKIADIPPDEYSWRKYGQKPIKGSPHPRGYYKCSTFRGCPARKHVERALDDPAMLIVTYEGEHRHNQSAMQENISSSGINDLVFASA

| Sequence | binding signal |
| --- | --- |
| AAAAAATTACTATTACACACTTGGGGAAAA | 0.6 ± 0.127 absorbance |
| AAAAAATTTATACTTGATCCTGGCTTAAAA | 0.575 ± 0.0636 absorbance |
| AAAAAATGTCTTCTTACACCCTCTAGAAAA | 0.68 ± 0.0707 absorbance |
| AAAAAATTCTAGCTTTTAACTTTAGCAAAA | 0.6 ± 0.141 absorbance |
| AAAAAACGCATCATAGCTACGCCCCAAAAA | 0.62 ± 0.0849 absorbance |
| AAAAAAAGGTTTGGGCTTCACGTTATAAAA | 0.725 ± 0.12 absorbance |
| AAAAAAGCTAGTGCTGCCACCAACGTAAAA | 0.535 ± 0.12 absorbance |
| AAAAAAATGATTGCCAATGCTCGCAAAAAA | 0.73 ± 0.156 absorbance |
| AAAAAATTGCACCTGATACTAGGGTTAAAA | 0.655 ± 0.148 absorbance |
| AAAAAAGTCTGCGTCCTACCCCATTCAAAA | 1.04 ± 0.184 absorbance |
| AAAAAATTCGGGACTAGTAGTGGTGAAAAA | 0.605 ± 0.0778 absorbance |
| AAAAAATTTGTTCGGGCTCATAACTGAAAA | 0.595 ± 0.148 absorbance |
| AAAAAAACACCTGTATAGCATGGACGAAAA | 0.73 ± 0.0707 absorbance |
| AAAAAAGTCGTTACACGTATGCGTGCAAAA | 1.5 ± 0.0566 absorbance |
| AAAAAATAAACGTGTTCATACTTAGTAAAA | 0.61 ± 0.0707 absorbance |
| AAAAAAGGAAAACGAGTTCATCTGGTAAAA | 0.585 ± 0.134 absorbance |
| AAAAAACGCTCCGTTTTTGCAATGCGAAAA | 0.61 ± 0.0707 absorbance |
| AAAAAAGACCGCAGCAAGAATTAAATAAAA | 0.49 ± 0.141 absorbance |
| AAAAAAATGTTCAAGCTCGATCTACAAAAA | 0.63 ± 0.127 absorbance |

| Sequence | binding signal |
| --- | --- |
| AAAAAACTGGATGCGCTCACCAGTTAAAAA | 0.52 ± 0.099 absorbance |
| AAAAAAGCCTTTACCCTTGTTCCTCTAAAA | 0.69 ± 0.17 absorbance |
| AAAAAATGGTCGTCGTACTCGTGGTCAAAA | 2.96 ± 0.424 absorbance |
| AAAAAATTGCCGTCATAATTGTGGTAAAAA | 0.59 ± 0.0849 absorbance |
| AAAAAAGTCGTCACGCACGTGAATACAAAA | 1.15 ± 0.0141 absorbance |
| AAAAAAGGTCTGGACGATCACCGGGAAAAA | 0.565 ± 0.12 absorbance |
| AAAAAAGTTATTATACCTGATCTCGCAAAA | 1 ± 0.778 absorbance |
| AAAAAATTTTGTGGTGTTTCGCCACCAAAA | 0.715 ± 0.0495 absorbance |
| AAAAAAAATTAGTCTCTTCGTCTCCCAAAA | 0.575 ± 0.106 absorbance |
| AAAAAAGGCTCCGGCCCCCAATCGCAAAAA | 0.61 ± 0.0566 absorbance |
| AAAAAACCAGTCTACACCGCTGTAGGAAAA | 0.705 ± 0.0919 absorbance |
| AAAAAATAAATCGCGGCTACTGCTTCAAAA | 0.55 ± 0.141 absorbance |
| AAAAAATTAATCCATGCTTATGTCTGAAAA | 0.71 ± 0.184 absorbance |
| AAAAAACCAACTCTCTTTCGGACTATAAAA | 0.67 ± 0.156 absorbance |
| AAAAAAATGGTGCCGCTGAGCAAATTAAAA | 0.555 ± 0.12 absorbance |
| AAAAAATTGGCACACATGATCTCGGGAAAA | 0.56 ± 0.113 absorbance |
| AAAAAAGGGAGTCATGCTTCTTGTTTAAAA | 0.645 ± 0.0919 absorbance |
| AAAAAATCGGTACGCACCCCGGACTCAAAA | 0.73 ± 0.184 absorbance |
| AAAAAACGTTAACACTGATTTAGGGTAAAA | 0.595 ± 0.0778 absorbance |
